According to PubChem BioAssay (NCATS):
Several values for one entry are separate records, joined by “and”; a condition that tells them apart may be missing. Equal entries are not always repeated. Inconclusive results are not listed. Unmarked numbers belong to inactive results. Activity calls are given as the source filed them. Calls come from the whole dose curve; as a rule, active = well fitted activation curve with a large enough effect in the signal ratio; inconclusive = small, poorly fitted or top-dose-only effect, or a change in a side signal; inactive = flat fitted curve, though single readings scatter; the % refers to the signal ratio.

Assay: qHTS assay for small molecule activators of the nuclear factor-kappa B (NF-kB) signaling pathway (AID 651749); for activation: series mostly up to about 77 µM; % of control where 0% means no effect
Conditions: NF-kB-bla ME-180 cells, beta-lactamase FRET ratio, 16 h; activation: active compounds read high
Text: National Center for Advancing Translational Sciences [NCATS] NIH Chemical Genomics Center [NCGC] U.S. Environmental Protection Agency [EPA] National Institutes of Environmental Health Sciences [NIEHS] National Toxicology Program [NTP] Assay Overview: Transcription factors and their stimulated target gene expression play pivotal roles across many cellular processes including responses to environmental stimuli. Proper regulation of associated pathways is critical to maintain cell health and function. Constitutive activation of transcription factor pathways has been implicated in tumors as it may block cellular functions such as apoptosis and lead to invasion and metastasis. One important transcription factor that stimulates gene expression in response to cytokines, UV radiation, and other stimuli is nuclear factor-kappa B (NF-kB). To measure activation of the NF-kB pathway, the NF-kB-bla ME-180 cell line stably expressed beta-lactamase reporter gene under the regulation of a NF-kB response element was obtained from Invitrogen. This assay allows measurement of the NF-kB pathway activity induced by compounds in a ME-180 cell line. This system quantitates NF-kB activity using a FRET-based assay system where beta-lactamase expression disrupts FRET, allowing for fluorescent measurement of activity.
Assay Protocol Summary: For toxicology screening, 2,000 cells in 5 uL/well were dispensed into black, clear-bottom 1536-well plates using a Multidrop Combi (Thermo Scientific) dispenser. Following transfer of 23 nL compound or DMSO vehicle by a pin tool, the plates were incubated 16 hr at 37C and 5% CO2.
Potency is the fitted concentration of half-maximal effect.

Row | Compound | activation | Potency
1 | C=C(C)C(=O)OCCC[Si](OC)(OC)OC | -3.72% | 
2 | CC(C)O.CC(C)O.CC(C)O.CC(C)O.[Ti] | -1.08% | 
3 | CCN(Cc1c(F)cccc1Cl)c1c([N+](=O)[O-])cc(C(F)(F)F)cc1[N+](=O)[O-] | -3.71% | 
4 | CC(=O)Nc1ccc(N=Nc2cc(C)ccc2O)cc1 | -1.84% | 
5 | CCN(Cc1cccc(S(=O)(=O)O)c1)c1ccc(C(=C2C=CC(=[N+](CC)Cc3cccc(S(=O)(=O)[O-])c3)C=C2)c2ccccc2)cc1 | -0.828% | 
6 | CCCCCCCCCCCCCCN(C)C | -1.59% | 
7 | CC(=O)c1c(C)c([N+](=O)[O-])c(C(C)(C)C)c([N+](=O)[O-])c1C | -2.72% | 
8 | CCOC(=O)c1ccccc1C | 0.727% | 
9 | CC(C)(C)C(O)/C(=C\c1ccc(Cl)cc1)n1cncn1 (stereo not given) | -1.6% | 
10 | CCCCCCCCCCCCc1ccccc1 | 1.6% | 
11 | Nc1c(N=Nc2ccc(S(=O)(=O)CCOS(=O)(=O)O)cc2)c(S(=O)(=O)O)cc2cc(S(=O)(=O)O)c(N=Nc3ccc(S(=O)(=O)CCOS(=O)(=O)O)cc3)c(O)c12 | 1.61% | 
12 | O=C(O)c1ccc(C(=O)O)c(C(=O)O)c1 | -0.152% | 
13 | CCOC(=O)[C@H](C)Oc1ccc(Oc2nc3ccc(Cl)cc3o2)cc1 | -0.102% | 
14 | CCCCCCCC/C=C\CCCCCCCCCCCCC | -1.6% | 
15 | C[Si]1(C)O[Si](C)(C)O[Si](C)(C)O[Si](C)(C)O1 | 0.122% | 
16 | C[Si]1(C)O[Si](C)(C)O[Si](C)(C)O[Si](C)(C)O[Si](C)(C)O1 | -6.08% | 
17 | COC(=O)CCSCCC(=O)OC | -0.163% | 
18 | CCCCCCC(C)(C)S | -2.27% | 
19 | CCCCOCC(C)OCC(C)O (stereo not given) | -0.368% | 
20 | CC(C)=CCC[C@@H](C)[C@H]1CC[C@@]2(C)C3=C(CC[C@]12C)[C@@]1(C)CC[C@H](O)C(C)(C)[C@@H]1CC3 | 1.26% | 

Row | Compound | activation | Potency
21 | O=S(c1ccc(Cl)cc1)c1cc(Cl)c(Cl)cc1Cl (stereo not given) |  | 7.94 µM (active)
22 | Cc1ccc(N=Nc2c(O)ccc3ccccc23)c([N+](=O)[O-])c1 | -0.237% | 
23 | CCNc1nc(N)nc(Cl)n1 | -0.704% and -0.787% | 
24 | O=c1n(CCO)c(=O)n(CCO)c(=O)n1CCO | 4.3% | 
25 | CCOc1ccc(NC(=O)OC(C)C)cc1OCC | -0.916% | 
26 | Cc1c(Cl)cccc1Cl | -1.64% | 
27 | CO[Si](CCCOCC1CO1)(OC)OC (stereo not given) | -2.38% | 
28 | Cl[Si](Cl)(Cl)c1ccccc1 | -0.0547% | 
29 | CCSC(=O)N(CC(C)C)CC(C)C | -0.513% | 
30 | CC(Cl)(Cl)C(=O)OCCOc1cc(Cl)c(Cl)cc1Cl | -1.51% | 
31 | CCCCC(CC)CN1C(=O)C2C3C=CC(C3)C2C1=O (stereo not given) | 0.646% | 
32 | CCCCCCCC/C=C\CCCCCCCCO | -1.39% | 
33 | CCCCNS(=O)(=O)c1ccccc1 | 0.692% | 
34 | CCCCCCCCCCCCCCO | 0.681% | 
35 | C[Si](Cl)(Cl)c1ccccc1 | 0.494% | 
36 | CCCCOCCOCCOC(=O)CCCCC(=O)OCCOCCOCCCC | -0.225% | 
37 | CCCCOC(=O)/C=C\C(=O)OCCCC | 0.89% | 
38 | O=C(O)C(Oc1ccc(Cl)cc1)Oc1ccc(Cl)cc1 | 0.776% | 
39 | CCCCCCCCCCCC[N+](C)(C)[O-] | 2.53% | 
40 | CO[Si](OC)(OC)c1ccccc1 | 0.204% | 
